hDAT+cocaine = changed human dopamine transporter uptake under cocaine IC80; Q01959; LLC-PK1 hDAT cells, [14C]-dopamine uptake with cocaine IC80; actives deviate in either direction; B-score at 10 µM; hit rate 1.3% among 110,000;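 active = Z score or B-score, a plate-position-corrected score, falls beyond the plate's 99.7% confidence bounds, in either direction; inactive = both scores lie inside the 99.7% bounds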;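 also: scored against the spread of the other compound wells on the same plate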
PLAP activator = activates human placental alkaline phosphatase; P05187; purified PLAP enzyme, luminescent substrate read-out; hits give high values; activation fold at 20 µM; hit rate 1.2% among 96,000; in the data active = activation fold above about 2
PostGolgi ctrl = inhibits growth of the yeast control strain | AID 738 | efflux-deficient yeast background strain, growth absorbance A615, 16 h | inhibition, % at 10 µM | hit rate 5% among 98,000
Cav32 inh = human Cav3.2 channel inhibition, primary screen. O95180. hit rate 4% among 100,000. AID 449739. B-score at 10 µM. Cav3.2-expressing cells, Fluo-4 calcium fluorescence FDSS; hits give low values;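 active = single-dose well whose peak fluorescence ratio is a statistical outlier from its plate by either plate-standardised score or position-corrected B-score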
PostGolgi yeast = growth inhibition of a yeast mutant, post-Golgi transport screen; hit rate 0.9% among 98,000; post-Golgi transport phenotypic cell assay; inhibition, % at 10 µM;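 also: yeast cells grown in 1536-well plates; yeast grown about 18 h at 30C before absorbance read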
* = called active by the depositor; nt = no result shown; ! = not active in a repeat. Most compounds without a hit are left out; they make up all but 9.6% or so of the library. Rule as the data show it, unless noted: active = inhibition above about 30%; inactive = the rest.

SMILES	hDAT+cocaine	PLAP activator	PostGolgi ctrl	Cav32 inh	PostGolgi yeast
O=C(c1ccc(Cl)cc1Cl)c1ncc(C(F)(F)F)cc1Cl	-1.3	0.8	13	0.75	3
O=C(c1cc(-c2ccc(Cl)cc2)n(-c2cc(Cl)ccc2Cl)n1)N1CCOCC1	1.4	1.3	43*	-1.9	5
Cc1nn(C(C)(C)C)c(OC(=O)c2ccc3c(c2)OCO3)c1S(=O)(=O)c1ccccc1	0.45	1.3	37*	-2.8	4
CCn1c(SCc2ccc(F)cc2)nnc1-c1nn(-c2ccccc2)ccc1=O	0.78	1.3	3	1.1	-1
CCOc1ccc2nc(NC(=O)CS(=O)(=O)c3ccccc3)sc2c1	0.71	1	51*	-0.75	-4
Cc1c(C(=O)OC2CCCCC2)sc2nc[nH]c(=O)c12	-0.23	1	59*	-2.3	3
O=C1c2ccccc2C(Nc2ccc(Cl)cn2)N1c1cccnc1 (stereo not given)	-0.32	0.9	11	-0.47	1
COc1ccc(-c2csc(NC(CO)c3nc4ccccc4n3CCCO)n2)cc1 (stereo not given)	3.1*	nt	nt	-0.015	nt
CCOc1cc(/C=N/n2cnnc2)ccc1OC(=O)c1cccc([N+](=O)[O-])c1	-0.82	0.9	36*	0.38	3
CCOc1c(C)cc(-c2ncccc2O)cc1C	-7.9*!	0.9	-1	0.72	11
COCCOC(=O)C1=C(C)N=C2SCCC(=O)N2C1/C=C/c1ccccc1 (stereo not given)	-1.6	1.2	2	-0.14	2
Oc1c(C=NCc2ccc(F)cc2)[nH]c2ccc(Br)c(Cl)c12	-0.26	1.1	10	-3.5	-2
O=C(Nc1ccc2c(c1)OCCO2)C1CCCN(S(=O)(=O)Cc2ccccc2)C1 (stereo not given)	1.7	1	-1	-0.035	3
Cc1sc2ncnc(SCC(=O)NC(=O)NCc3ccco3)c2c1C	0.77	1.3	nt	-0.43	nt
Cc1ccc(C(=O)O/N=C/c2c(N3CCOCC3)n(C)c3ccccc23)cc1	-0.13	1.5	32*	-0.88	16
Cc1cccc(Oc2c(C=O)c3ccccc3n2C)c1	0.004	0.8	16	-2.7	5
O=C(COc1ncnc2ccc(Br)cc12)NCc1ccc2c(c1)OCO2	-8.9*	0.9	1	-3.5	0
Cc1csc(C2=C(O)CN(c3ccc4c(c3)OCCOCCOCCOCCO4)C2=N)n1	1.3	1.9	10	0.15	-12
COc1ccccc1NC(=O)Cn1cnc2sc(C(=O)NCc3ccco3)c(C)c2c1=O	1.9*	1	7	-2.5	7
O=C(NCc1cccs1)c1cc(-c2ccccc2)nn1CC1CC(c2cccc([N+](=O)[O-])c2)=NO1 (stereo not given)	0.77	nt	nt	-0.2	nt
CCN(CC)c1ccc2cc(-c3nnc(-c4ccncc4)o3)c(=O)oc2c1	-0.25	0.8	51*	-4*	-1
Cc1ccc(S(=O)(=O)N2CCC(C(=O)NCCN3CCCCCC3)CC2)cc1	-0.17	2.1*	2	-0.034	8
COc1cc(NC(=O)Cn2nc(C(F)(F)F)c3c2CCCC3)cc(OC)c1OC	1.2	1.6	4	-3.6	-6
O/N=C(\c1ccc(Cl)cc1Cl)c1ncc(C(F)(F)F)cc1Cl	0.048	1.2	59*	-6.8*	0
O=C(N/N=C/c1ccc(Cl)cc1)Nc1ccccc1	0.38	1	22	-6.5*	-4
SMILES	hDAT+cocaine	PLAP activator	PostGolgi ctrl	Cav32 inh	PostGolgi yeast
COC(=O)/C(=C(/F)Sc1cc(C)c(O)c(C)c1)C(F)(F)F	-0.075	1.1	-2	-0.087	-1
CC(C)N(Cc1nc(-c2ccc(Cl)cc2)no1)C(=O)CCC1CCCC1	0.067	1.5	35*	-1	3
CCN(CCCNC(=O)C1CCC(=O)N1Cc1ccccc1Cl)c1cccc(C)c1 (stereo not given)	0.01	1.6	4	-1.3	1
CCn1c2ccccc2c2cc(/C=N/n3cn[nH]c3=S)ccc21	0.0092	1.2	43*	-0.96	4
COc1ccccc1Cn1c(=O)c2ccccc2n2c(SCc3csc(C)n3)nnc12	0.47	1.7	15	1.2	-14
Nc1nc2ccc(Oc3ccccc3)cc2s1	-0.84	1.1	32*	-2.4	10
CCC(OC(=O)C(NC(=O)c1ccccc1)c1ccccc1)C(=O)Nc1cc(C)on1 (stereo not given)	0.34	1.1	-6	-2	42*
CCCCN1CCCC1CNC(=O)c1cc(C#N)c2ccccc2c1OC (stereo not given)	-0.0066	nt	nt	nt	nt
C/C(N)=C(/C#N)C(=O)COC(=O)C1CCC(C(C)(C)C)CC1 (stereo not given)	1.1	1.6	21	-2.2	2
COc1ccc(-n2c(/C=C(\C)O)nc(=O)c3c(C)cc(C)nc32)cc1	0.035	1.5	10	-0.89	2
O=C1C2CC=C(Cl)CC2C(=O)N1c1ncn[nH]1 (stereo not given)	-0.49	nt	8	2.2	0
C=CCNC(=O)N1C2=NC(C(=O)OC)=C(C(=O)OC)[C@@H]3N(Cc4ccccc4)c4ccccc4[C@]23C[C@H]1C(=O)OC	0.11	nt	nt	-1.6	nt
Cc1cc(C)n(C(=O)c2ccc(C)c(S(=O)(=O)N3CCCC3)c2)n1	0.9	1.2	32*	0.028	-6
CCN(Cc1ccccc1)S(=O)(=O)c1ccc(C(=O)Nc2nnc(C3CC3)o2)cc1	1.2	1.5	3	-5.6*	14
COc1cccc(-c2cc(C(=O)Nc3c(C)nn(Cc4ccccc4C)c3C)no2)c1	-0.17	0.9	15	-3.9*	4
CCN1CCN(CCNC(=O)C2CCN(Cc3nc(-c4ccc(Cl)cc4)oc3C)CC2)CC1	nt	1.7	20	nt	6
CCOc1cc(/C=C2/C(=N)N3OC(C)=CC3=NC2=O)ccc1OCCOc1ccccc1	-0.46	1	4	0.29	-5
Cc1nc(NC(=O)c2ccccc2)sc1-c1csc(Nc2ccc(Cl)cc2Cl)n1	2.4*	1.2	12	0.24	-2
O=C(c1ccco1)N1CCN(C(=O)c2cc(-c3ccccc3)nc3ccccc23)CC1	0.17	1.3	31*	0.34	-3
COc1ccc(OC)c(C(C)NC=O)c1 (stereo not given)	-0.52	0.9	39*	-0.55	4
O=C(NC1CC1)C1=C[C@@H](C2CCCCC2)C[C@@H](OCCCCO)O1	-0.093	nt	nt	1.9	nt
CC(C)C[C@H](NC(=O)OC(C)(C)C)c1nnc(SCc2ccccc2)o1	0.35	1.6	0	-4.8*	-3
CCn1c(=O)n(CC(=O)NC2CCCC(C)C2C)c(=O)c2ccccc21 (stereo not given)	0.048	1.1	-3	nt	-5
CCCn1nc(-c2nnc(-c3ccc(C)c(C)c3)o2)c2ccccc2c1=O	0.008	0.6	14	0.43	0
S=c1[nH]nc(COc2ccccc2)n1/N=C/c1ccc(Br)s1	nt	1	31*	nt	-2
Cc1ccccc1Nc1nc(-c2sc(NC(=O)c3ccccc3)nc2C)cs1	2.5*	1.1	-2	-1.3	-6
Fc1ccc(Cn2nnnc2C(c2ccc(Cl)cc2)N2CCSCC2)cc1 (stereo not given)	0.28	1.4	18	-7.1*	-8
O=C(c1cccc(OC(F)F)c1)N1CCN(c2ncccn2)CC1	-1.1	1.2	7	-0.0007	6
